Screens deposited in PubChem BioAssay by ICCB-Longwood Screening Facility, Harvard Medical School.
A selection: hits, their analogues and other compounds. The true share with any hit is near 1.5%.
Polio RdRp inh = poliovirus RdRp elongation inhibitors, primary screen, biochemical, fluorescence polarization, total intensity; Genome polyprotein (Poliovirus type 1 (strain Mahoney)), P03300; poliovirus polymerase elongation; active compounds read low; % elongation, % (compound at 16.7 µg/mL); 150,000 tested, 0.66% active; in the data active = % elongation below about 90%
MenB inh = M. tuberculosis MenB inhibitors, primary screen, biochemical, absorbance; 1,4-dihydroxy-2-naphthoyl-CoA synthase (Mycobacterium tuberculosis (strain ATCC 25618 / …; MenB enzyme assay, absorbance read-out; inhibition, % (no concentration beside the values); 100,000 tested, 0.43% active; AID 540299, 2011; in the data active = inhibition above about 21%, passing the limit was not always enough
Target sequence (P9WNP5 whole entry, looked up): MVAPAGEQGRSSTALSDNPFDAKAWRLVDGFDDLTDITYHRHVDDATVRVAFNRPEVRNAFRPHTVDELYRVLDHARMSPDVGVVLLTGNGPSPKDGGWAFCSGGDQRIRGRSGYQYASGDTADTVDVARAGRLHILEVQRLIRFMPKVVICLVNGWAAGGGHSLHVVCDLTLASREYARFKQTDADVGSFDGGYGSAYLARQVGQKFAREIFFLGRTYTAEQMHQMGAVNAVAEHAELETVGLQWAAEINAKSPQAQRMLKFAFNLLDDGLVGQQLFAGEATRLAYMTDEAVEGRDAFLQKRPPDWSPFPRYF
MbtI inh = MbtI salicylate synthase inhibitors, primary screen, biochemical, fluorescence intensity; P9WFX0; purified MbtI enzyme, fluorescence intensity read-out; inhibition, % (no concentration beside the values); 100,000 tested, 0.89% active; AID 493033, 2011; in the data active = inhibition mostly above about 56%, no sharp cut-off; inactive = mostly below about 77%
Of the large screens only hits and unclear results are named; the others gave an inactive call; ! = not confirmed by another sample.

NC(CO)C(=O)N/N=C/c1ccc(O)c(O)c1O (stereo unspecified)	none
OC(Cc1cccnc1)(c1ccccc1)c1ccccc1	Polio RdRp inh 89.0
Cc1nc2ccc(C(=O)NCc3ccccc3CN3CCCC3)cc2nc1C	none
O=C(O)CCSc1nc2ccccc2s1	none (no result: Polio RdRp inh, MenB inh)
NNC(=O)CSc1c(-c2cccs2)[nH]c2ccccc12	MenB inh 37.7
NS(=O)(=O)c1ccc(CNC(=O)c2cccc(Cl)c2)cc1	none
Cc1ccc(C(=O)OCC(=O)N2CCc3ccccc32)c(C)c1	none (no result: MenB inh)
Cc1nn(CCC#N)c2nc(-c3cccnc3)cc(C(F)(F)F)c12	none
CC12CN3CC(C)(C1=O)C(=O)C(C)(C3)C2=O	none
CCC(C)N=Cc1c(O)n(-c2ccccc2)c(=O)[nH]c1=O (stereo unspecified)	MbtI inh 101.8
O=C(O)CC(C(=O)O)c1ccc(Cl)cc1Cl (stereo unspecified)	none
CS(=O)(=O)N1Cc2ccccc2CC1C(=O)OCC(=O)N1CCc2ccccc21 (stereo unspecified)	none
O=C(Cc1n[nH]c(=O)c2ccccc12)NCc1ccccc1	none
Cc1ccc(N2NC(=O)CC2=O)cc1C	none (no result: MbtI inh)
CCOC(=O)c1c(CN2CCOCC2)n(C)c2ccc(O)cc12	Polio RdRp inh 68 (no result: MbtI inh)
O=C(CSc1nnc2n1CCCCC2)N1CCCC1c1ccc2c(c1)OCCCO2 (stereo unspecified)	none
CCOc1ccc(CN2CCc3nc(N4CCN(c5ccccn5)CC4)ncc3C2)cc1OC	Polio RdRp inh 13.0 (no result: MenB inh, MbtI inh)
Nc1nc(SCc2cccc3ccccc23)n[nH]1	none
COc1ccc(OC)c(C(=O)CSc2nc3ccccc3o2)c1	none
CCCC(=O)Oc1c(Sc2ccccc2)c(C)nn1-c1ccccc1	MbtI inh 57.9 (no result: Polio RdRp inh, MenB inh)
CCC(N)C(=O)c1ccc(Cl)cc1 (stereo unspecified)	MenB inh 32.3
Cc1occc1-c1nnc2sc(-c3cccc(F)c3)nn12	MbtI inh 95.2
[N-]=C=C1C(=O)N(CCc2ccccc2)C(=O)[C@H]([n+]2ccccc2)[C@H]1c1ccc(Cl)cc1	Polio RdRp inh 69.0 (no result: MbtI inh)
CCn1c(COC(=O)/C=C/c2nc3ccccc3s2)nc2cc(S(=O)(=O)N(C)C)ccc21	none
Cc1cc(C)n(C(C)CNC(=O)c2ccccc2)n1 (stereo unspecified)	none
CCCCC1CCC(C(=O)O)CC1 (stereo unspecified)	none (no result: MenB inh)
C=CCn1c(=O)[nH]c2nc3cc(N=CN(C)C)ccc3nc2c1=O	Polio RdRp inh -6.0
Cc1ccc(=O)n(Cc2ccc(F)cc2)n1	none
Cc1ccc2[nH]c(=O)c(CNc3ccc(N4CCCCC4)cc3C(=O)N3CCOCC3)cc2c1	none
COc1ccc(OC)c(CNC(=O)c2cc3c(-c4ccc(OC)c(OC)c4)nn(C)c3s2)c1	none (no result: MenB inh, MbtI inh)
C=Cc1ccc2c(c1)N(C)C(=C)S2	MbtI inh 61.7 (no result: MenB inh)
O=C(OCc1nc2ccccc2s1)c1cccc(S(=O)(=O)N2CCCC2)c1	none
CCOC(=O)Nc1ccc(Br)cn1	none (no result: Polio RdRp inh, MenB inh)
O=c1c2ccccc2nc2ccccn12	none
Nc1ccccc1C(=O)c1ccccc1C(=O)O	none (no result: MbtI inh)
O=C(CS(=O)(=O)Cc1ccccc1)Nc1ccc2c(c1)OCO2	none
CC(Sc1nnnn1C)C(=O)NC(C)c1ccc(Cl)cc1Cl (stereo unspecified)	none
COc1ccc(NC(=O)c2sc(=S)n3c2[nH]c(=O)c2ccccc23)cc1	MbtI inh 94
COc1ccc(NC(=O)c2c(NC(=O)COc3ccccc3)sc3c2CCCCC3)cc1	none (no result: MenB inh, MbtI inh)
CCOC(=O)c1ccc(N)cc1	none
CCNc1nc(NCC)n2c(SCC(=O)Nc3ccc(CC)cc3)nnc2n1	MbtI inh 86.8
Cc1c2ccc(Cl)cc2s[n+]1C	none
Cc1ccccc1N(C)C(=O)Cn1ncc2c1-c1ccccc1OC2	none
NC(=O)Cn1cnc2sc3c(c2c1=O)CCC3	Polio RdRp inh 90.0 (no result: MbtI inh)
CC(C)S(=O)(=O)C1=NSC2=NC(=O)/C(=C\c3ccco3)C(=N)N21	Polio RdRp inh 79
CCOc1ccc(N2C(=O)c3ccccc3C2=O)cc1	none
CN1CCN(CCNC(=O)C2c3ccccc3C(=O)N(C3CCCC3)C2c2cccs2)CC1 (stereo unspecified)	none
CSc1nnc(-c2ccccc2)n1/N=C/c1cc(O)ccc1Cl	none
Cc1c(C(=O)Nc2ccncc2)oc2ccccc12	MenB inh 38
COc1cccc(N2C(=O)/C(=C/C=C/c3ccco3)C(=O)NC2=S)c1	MbtI inh 100.6
Cc1ccc(-c2c(CN3CCN(c4cccc(C)c4C)CC3)csc2C)cc1	none (no result: MenB inh, MbtI inh)
C=C(C)C1CCC(C)OC1c1ccccc1 (stereo unspecified)	none
CCOc1ccc(NC(=O)N2CCC(CN3CCC(C)CC3)CC2)cc1	none (no result: MenB inh, MbtI inh)
